TEAD-YAP inh: TEAD-YAP interaction inhibition. HEK-TIYL cells, TEAD-Gal4/YAP UAS-luciferase luminescence. inhibition, % at 9.12 µM. actives 1.4% (n = 640,000); in the data active = inhibition above about 32%;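 note: 0% = median of test compound wells and 100% = reference inhibitor wells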
MITF primary: inhibitors of human MITF. AlphaScreen MITF homodimerization, bead proximity signal. inhibition, % at 2.6 µM. actives 0.91% (n = 650,000). AID 1259374; in the data active = inhibition above about 50%;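 note: 0% = vehicle wells with protein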
FBW7 act: activators of human E3 ligase FBW7. AlphaScreen FBW7–phospho-cyclin E peptide binding, activator screen. actives 0.13% (n = 650,000). AID 1259310. Q969H0. normalized activity (activation), % at 26.1 µM; in the data active = normalized activity above about 1.9%;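 note: purified mutant Fbw7 with reduced substrate affinity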
Target sequence (Q969H0 whole entry, looked up): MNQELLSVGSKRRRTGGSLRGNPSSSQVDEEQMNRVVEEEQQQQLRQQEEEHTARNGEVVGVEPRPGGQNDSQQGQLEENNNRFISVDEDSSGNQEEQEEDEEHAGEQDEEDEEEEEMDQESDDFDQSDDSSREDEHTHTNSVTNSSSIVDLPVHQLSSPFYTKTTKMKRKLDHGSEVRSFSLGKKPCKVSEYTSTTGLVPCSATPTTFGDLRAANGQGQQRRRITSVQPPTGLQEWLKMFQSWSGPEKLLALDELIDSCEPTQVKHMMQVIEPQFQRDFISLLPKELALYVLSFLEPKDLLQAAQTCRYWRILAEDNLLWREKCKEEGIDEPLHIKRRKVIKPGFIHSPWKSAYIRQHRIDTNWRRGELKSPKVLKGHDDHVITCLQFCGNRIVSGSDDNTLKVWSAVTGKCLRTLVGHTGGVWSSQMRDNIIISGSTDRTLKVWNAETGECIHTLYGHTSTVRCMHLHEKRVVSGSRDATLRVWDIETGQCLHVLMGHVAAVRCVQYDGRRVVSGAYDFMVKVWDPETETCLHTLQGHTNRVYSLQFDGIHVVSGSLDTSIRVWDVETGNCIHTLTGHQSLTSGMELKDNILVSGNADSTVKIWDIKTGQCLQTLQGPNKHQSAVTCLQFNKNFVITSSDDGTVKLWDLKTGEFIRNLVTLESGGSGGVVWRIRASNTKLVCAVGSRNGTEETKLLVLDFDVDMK
GPR151 activ: activates the human receptor GPR151; AID 1508602; Q8TDV0; activation, % at 11.2 µM; actives 1% (n = 650,000); PathHunter beta-arrestin GPR151 cells, luminescence; in the data active = activation above about 4.9%;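 note: 0% = median of compound wells and 100% = cells with positive control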
* marks the source's active call; other numbers are inactive results. This is a sample that favours compounds with a hit; in the whole collection about 3.5% have one here.

SMILES	TEAD-YAP inh	MITF primary	FBW7 act	GPR151 activ
COc1ccc(S(=O)(=O)Nc2cccc(-c3ccc4nncn4n3)c2)cc1F	45*	15	1	0
Cc1cc2nc(-c3cccc(N)c3)oc2cc1C	35*	13	0	-10
COC(=O)c1ccc2nc(C)cc(Nc3cccc(OC)c3)c2c1	11	-5	0	0
COc1cc(Sc2ccccc2[N+](=O)[O-])ccc1N	46*	1	0	-1
CN1CCN(c2ccc(-c3nc(NCCOc4ccccc4)c4ncn(-c5ccsc5)c4n3)cc2)CC1	11	6	0	0
CC(=O)c1ccc(C(=O)N2CCOc3ccc(CN4CCN(C(C)=O)CC4)cc3C2)cc1	5	5	2.3*	0
O=C(NCCc1ccc(O)cc1)c1cccc(-c2ccc(N3CCOCC3)nc2)n1	46*	-2	0	-1
CCOC(=O)c1c(N)sc(C(=O)Nc2ccc(OC)cc2)c1C	42*	-2	0	-6
Cc1ccc(S(=O)(=O)/N=C2/C=C(ON=C3C=CC(=O)C=C3)C(=O)c3ccccc32)cc1	45*	7	0	-2
CC(C(=O)OCc1ccc(F)cc1)N1C(=O)C(=O)c2cc(Br)ccc21 (centres undefined)	0	53*	0	1
O=C(c1cnccn1)N1CCC2(CC1)CC(O)(c1nccs1)CO2 (centres undefined)	-10	8	0	0
O=C(O)c1ccc([C@@H]2Nc3c(F)cccc3[C@@H]3C=CC[C@@H]32)cc1	2	70*	-1	1
COc1cc(C(=O)N2CCN(C(=O)c3ccccc3)CC2)cc(OC)c1OC	-7	2	0	0
COC(OC)C12c3ccccc3C(c3ccccc31)C1C(=O)N(c3ccc(Br)cc3)C(=O)C12 (centres undefined)	-10	10	0	0
COc1ccc(C2CC(=O)C3=C(C2)NC(C)=C(C(=O)OC2CCCC2)C3c2cccc([N+](=O)[O-])c2)cc1OC (centres undefined)	42*	14	0	1
CC(=O)Nc1ccc(C(=O)N2CCN(c3cccc(C)c3C)CC2)cc1	-11	-5	0	1
Cc1[nH]c2c(C(=O)NCC3Cc4c(F)ccc(-c5ncccn5)c4O3)cccc2c1C (centres undefined)	32*	9	0	2
Cc1c(Cl)cccc1N(CC(=O)Nc1ccccc1Cl)S(C)(=O)=O	5	-11	0	0
Fc1cccc(-c2cnc3ccc(NCCc4cccnc4)nn23)c1	65*	20	0	2
CC(Oc1cccc2ccccc12)C(=O)N/N=C/c1cc([N+](=O)[O-])ccc1O (centres undefined)	37*	19	0	2
CC(=O)OC1c2cc(C)ccc2NC(c2ccc(Cl)cc2)C1(C)C (centres undefined)	14	8	0	1
Nc1nc2ccccc2n1C(=O)c1ccc(Cl)cc1	71*	1	0	-8
O=c1[nH]nc(N/N=C/c2c(O)ccc3ccccc23)c(=O)[nH]1	-10	10	-1	1
CC(=O)c1ccc(NC(=O)Nc2ccc(NS(=O)(=O)c3ccc(C)cc3)cc2)cc1	13	15	0	0
Clc1ccc2nc(-c3ccccc3)cn2c1	77*	12	0	-9
SMILES	TEAD-YAP inh	MITF primary	FBW7 act	GPR151 activ
CCOC(=O)Cc1csc(NC(=O)c2ccc(S(=O)(=O)N3CCc4ccccc4C3)cc2)n1	17	-9	0	1
CC(C)OCCCNc1ncnc2ccc(Br)cc12	46*	-8	0	1
CCC(Sc1nc2ccccc2c(=O)n1NC(=O)c1ccc(OC)cc1)C(=O)NCc1cccnc1 (centres undefined)	79*	-5	0	1
COC(=O)c1sccc1S(=O)(=O)N1CCCC(C(=O)c2cccc(Cl)c2)C1 (centres undefined)	0	11	0	-1
O=C(/C=C/c1ccc2c(c1)OCCCO2)c1cc([N+](=O)[O-])ccc1O	79*	15	0	-4
CCCOc1ccccc1C1C2=C(CCCC2=O)N(C)C2=C1C(=O)CCC2	8	3	3.0*	0
CCC1CCCCN1C(=O)COC(=O)/C(C#N)=C/c1ccc2c(c1)OCO2 (centres undefined)	-2	14	1	0
COc1ccccc1N1CCN(C(=O)c2c(-c3ccccc3)noc2C)CC1	44*	-4	0	2
CCOc1ccc2c(c1)C(C)=CC(C)(C)N2S(=O)(=O)c1ccc(Br)cc1	61*	5	0	1
O=C(CC1CCCC1)N1CCC2(CC1)OCc1cc(Cl)ccc1O2	4	6	0	0
O=C(CN1CCN(c2nc(-c3ccccc3)cs2)CC1)Nc1ccccc1[N+](=O)[O-]	10	8	0	1
CCc1ccccc1-n1c(C)c(C)n2c3c(=O)n(CC(N)=O)c(=O)n(C)c3nc12	-3	-5	1	0
CC1(C)CC(=O)C2=C(C1)NC(=O)CC2c1ccccc1OCc1ccccc1 (centres undefined)	-6	5	0	-1
Cc1ccc(NC(=O)c2ccc(C#N)cc2)cc1	-47	11	0	1
CCCc1oc2ccc(NS(=O)(=O)c3ccc(Br)cc3)cc2c1C(=O)OCC	42*	-12	0	0
Cc1c(C(=O)N2CCN(c3cccc(Cl)c3)CC2)sc2nc[nH]c(=O)c12	48*	-9	0	0
C/C(=N\NC(=O)c1cccc([N+](=O)[O-])c1)c1ccc(C)o1	-3	4	0	-1
COc1cc(C2C(C(=O)Nc3ccc(C)cc3C)=C(C)Nc3ncnn32)cc(OC)c1OC (centres undefined)	6	3	0	1
Oc1ccc(C=Nc2ccccc2)c(O)c1O	0	85*	0	5
Fc1cccc(-c2nc3cccnc3nc2-c2cccc(F)c2)c1	13	2	0	-1
N[C@H](Cc1cccc(F)c1)c1nc2ccc(-c3cn[nH]c3)cc2[nH]1	-6	10	-1	0
COc1ccc(-n2c(=O)c3ccccc3n(Cc3ccc([N+](=O)[O-])cc3)c2=O)cc1OC	11	4	0	0
COc1cc(-c2cnn3ccc(Nc4cc(OC)c(OC)c(OC)c4)nc23)ccc1O	71*	7	0	2
COc1ccc(S(=O)(=O)N2c3ccc(Cl)cc3C(C)=CC2(C)C)cc1	58*	14	0	0
O=C(CSc1nnc(-c2ccc(Cl)cc2)o1)N1CCCC1	-12	-7	0	-1
SMILES	TEAD-YAP inh	MITF primary	FBW7 act	GPR151 activ
Cc1ccc(-c2nc(-c3ccccn3)no2)cc1Cl	84*	-1	0	-11
COc1ccc(C(=O)N/N=C(/C)c2ccc(N)cc2)cc1	-36	2	0	1
COc1ccc(CC(=O)NCc2ccco2)cc1	8	8	0	4
O=[N+]([O-])/C(=C/c1ccc2c(c1)OCCO2)c1ccccc1	65*	9	0	-1
CCCc1ccc(OCC(=O)Nc2ccc(C)cc2)cc1	4	-3	0	-1
Oc1ccc(-c2cnc3c(N4CCOCC4)nccn23)cc1	79*	45	0	-1
Oc1c(CN2CCCCCC2)cc(Cl)c2cccnc12	51*	46	-1	-1
O=C(c1ccc([N+](=O)[O-])cc1)N1CCCc2ccccc21	-10	12	0	-1
CC[n+]1c(-c2ccc(C)cc2)csc1Nc1ccc(NC(C)=O)cc1	62*	12	0	1
OCCCn1c(-c2ccc(F)cc2)csc1=Nc1ccc(F)cc1	-19	11	0	0
OCCNc1nc(Nc2ccncc2)nc2c1ncn2-c1ccsc1	60*	13	0	2
COc1ccccc1CCNC(=O)C1CC12CCN(C(C)CCn1cccn1)CC2 (centres undefined)	-5	-5	0	1
C=CCOc1ccc(/C(O)=C2\C(=O)C(=O)N(CCCN3CCOCC3)C2c2cccc(Oc3ccccc3)c2)cc1C (centres undefined)	2	19	0	1
O=S(=O)(c1ccc(-c2csc(=Nc3ccc(F)cc3)n2CCO)cc1)N1CCCC1	47*	44	0	1

Compound activity from PubChem BioAssay.
